This is part of a sample that, as a whole, favours compounds with a hit. Of some 83,000 tested, about 20% had one in any assay.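 Treatment: one concentration, 48 hours, 96-well format. Scoring: percent growth, with anything below 10 considered active.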 Values without a mark were called inactive. Calls of active or inactive are those of the source.
Columns and labels:
Assay in all cases: NCI-60 one-dose screen, 48 h (100 = growth as untreated, 0 = no growth, -100 = all killed)
Details in all cases: 10 µM unless noted
HCT-15 colon = tested on: HCT-15 colon
HT29 colon = tested on: HT29 colon
SNB-75 CNS = tested on: SNB-75 CNS
SNB-19 CNS = tested on: SNB-19 CNS
U251 CNS = tested on: U251 CNS
PC-3 prostate = tested on: PC-3 prostate
SK-MEL-5 melanoma = tested on: SK-MEL-5 melanoma
UACC-62 melanoma = tested on: UACC-62 melanoma
SK-MEL-28 melanoma = tested on: SK-MEL-28 melanoma
SK-MEL-2 melanoma = tested on: SK-MEL-2 melanoma
EKVX NSCLC = tested on: EKVX NSCLC
SN12C renal = tested on: SN12C renal
UO-31 renal = tested on: UO-31 renal
TK-10 renal = tested on: TK-10 renal
ACHN renal = tested on: ACHN renal
CAKI-1 renal = tested on: CAKI-1 renal
A498 renal = tested on: A498 renal
CCRF-CEM leukemia = tested on: CCRF-CEM leukemia
MOLT-4 leukemia = tested on: MOLT-4 leukemia

| Compound | growth (HCT-15 colon) | growth (HT29 colon) | growth (SNB-75 CNS) | growth (SNB-19 CNS) | growth (U251 CNS) | growth (PC-3 prostate) | growth (SK-MEL-5 melanoma) | growth (UACC-62 melanoma) | growth (SK-MEL-28 melanoma) | growth (SK-MEL-2 melanoma) | growth (EKVX NSCLC) | growth (SN12C renal) | growth (UO-31 renal) | growth (TK-10 renal) | growth (ACHN renal) | growth (CAKI-1 renal) | growth (A498 renal) | growth (CCRF-CEM leukemia) | growth (MOLT-4 leukemia) |
| --- | --- | --- | --- | --- | --- | --- | --- | --- | --- | --- | --- | --- | --- | --- | --- | --- | --- | --- | --- |
| Cc1ccc(NC2CC(=O)N(c3c(C)cc(C)cc3C)C2=O)c(C)c1 (centres undefined) | 105% | 106% | 105% | 92.6% | 95.8% | 95.3% | 99.9% | 94.3% | 109% | 112% | 95.3% | 97.2% | 81.2% | 106% | 101% | 95.6% | 105% | 88.6% | 94.6% |
| C/C(=C(/c1ccccc1)c1ccc(N2C(=O)c3cccc4c(NCc5ccccc5)ccc(c34)C2=O)cc1)c1ccccc1 | 103% | 112% | 94.6% | 96.8% | 99.5% | 82.1% | 99.3% | 80.3% | 107% | 107% | 75.3% | 92% | 68.8% | 145% | 94.8% | 84.5% | 107% | 89.1% | 88.9% |
| Cc1cc(C)nc(NC(N)=NCCc2ccccc2)n1 | 55% | 13.5% | 23.7% | 46.8% | 31.6% | 37.7% | 22% | 38% | 33.8% | 38.4% | 59.7% | 45.1% | 69.2% | 75.6% | 46.9% | 93.6% | 86.9% | 45.3% | 47.7% |
| C=C(C)[C@@H]1CC[C@]2(C(=O)NNC(=O)c3cccnc3)CC[C@]3(C)[C@H](CC[C@@H]4[C@@]5(C)CCCNC(C)(C)[C@@H]5CC[C@]43C)[C@@H]12 | 62.4% | 11.3% | 80% | 91.2% | 64.6% | 50.3% | 74.4% | 91% | 90% | 100% | 94.3% | 83.7% | 64% | 158% | 98.1% | 76% | 88.1% | 65.6% | 40.1% |
| O=C(O)c1cccc2c1-c1ccc(Cl)cc1C2 | 102% | 109% | 88.2% | 105% | 108% | 108% | 103% | 102% | 108% | 102% | 110% | 105% | 89.7% | 103% | 107% | 86.5% | 96.8% | 99.5% | 89.9% |
| CC1(C)CC[C@]2(C(=O)NCCNCCN)CC[C@]3(C)C(=CC[C@@H]4[C@@]5(C)CCC(=O)C(C)(C)[C@@H]5CC[C@]43C)[C@@H]2C1 | 27% | -2.78% (active) | 69.8% | 56.1% | -69.7% (active) | 40.9% | 87.6% | -89.3% (active) | 38.6% | 82.4% | 94.8% | 14.2% | 87.8% | 127% | 12.2% | 27.1% | 81.5% | -17.8% (active) | 3.49% (active) |
| N#CC1=C(N)Oc2c(c(N)nn2-c2ccccc2)C1c1ccc(Cl)cc1 (centres undefined) | 107% | 107% | 77.3% | 94.7% | 94.9% | 91.7% | 101% | 86% | 100% | 103% | 90.7% | 97.8% | 61.2% | 152% | 93.1% | 86.8% | 97.8% | 101% | 98.8% |
| Cn1cc(-c2nc(-c3c[nH]c4ncccc34)cs2)c2cc(F)ccc21 | 19.6% | 19.6% | 31.6% | 53.3% | 36.7% | 33.6% | 51.4% | 47.6% | 60.5% | 28.3% | 14.5% | 51.3% | 29.4% | 23.2% | 24.1% | 12.8% | 42.3% | 25.8% | 23.9% |
| c1cc(N2CCCC2)c2nc(-c3[nH]ncc3Nc3ncnc4[nH]ccc34)[nH]c2c1 | -26.4% (active) | 1.13% (active) | -59.6% (active) | -13.1% (active) | 3% (active) | 3.86% (active) | -89.3% (active) | -78.5% (active) | -53.3% (active) | -42.1% (active) | -31% (active) | -13.7% (active) | -20.3% (active) | -26.4% (active) | -14.6% (active) | -33.2% (active) | -79.5% (active) | 1.97% (active) | 1.93% (active) |
| C=C1CC[C@@H](C(=O)OC)Cc2nc(C)ccc21 | 102% | 104% | 100% | 97.1% | 103% | 98.4% | 101% | 96.9% | 107% | 103% | 99.8% | 96.4% | 93.6% | 101% | 103% | 90.9% | 106% | 102% | 101% |
| COc1ccc(NC(=O)c2ccoc2COc2ccccc2)cc1 | 89% | 107% | 87.2% | 89.6% | 96.1% | 91.3% | 100% | 82.7% | 94.6% | 97.9% | 94.7% | 94% | 81.1% | 109% | 98.3% | 86.2% | 99.7% | 87.7% | 95.6% |
| Cc1nn(-c2ccc(Cl)cc2)c(=O)n1CCn1cnc2ccccc21 | 104% | 102% | 106% | 113% | 101% | 104% | 113% | 101% | 114% | 109% | 102% | 105% | 90.8% | 108% | 109% | 95.8% | 95.6% | 106% | 100% |
| C=C(C)[C@@H]1CC[C@]2(CN)CC[C@]3(C)[C@H](CC[C@@H]4[C@@](C)(CCCN)[C@H](C(=C)C)CC[C@]43C)[C@@H]12 | 62.8% | 17.9% | 79.8% | 89.5% | 74% | 71.5% | 88.3% | 100% | 100% | 107% | 102% | 82.5% | 63% | 119% | 99.1% | 75.5% | 88.7% | 66.6% | 57% |
| O=C1CN(c2ccccc2)C(=O)C1C(=O)Nc1ccc(Cl)c(Cl)c1 (centres undefined) | 27.9% [100 µM] | 3.98% [100 µM] (active) | 6.38% [100 µM] (active) | 3.37% [100 µM] (active) | -7.08% [100 µM] (active) | 27.1% [100 µM] | -6.23% [100 µM] (active) | -3.41% [100 µM] (active) | 33.4% [100 µM] | 18.1% [100 µM] | 47.4% [100 µM] | 17.6% [100 µM] | 5.84% [100 µM] (active) | 26.4% [100 µM] | 2.16% [100 µM] (active) | -2.42% [100 µM] (active) | 11.3% [100 µM] | 35.9% [100 µM] | 6.47% [100 µM] (active) |
| Brc1cnc2[nH]cc(-c3nnc(-c4ccccc4)o3)c2c1 | 55% | 74.8% | 66.3% | 79.5% | 74.6% | 77.9% | 80.4% | 66.9% | 90.9% | 73.3% | 31.4% | 79.9% | 45.2% | 58.9% | 28.9% | 34.2% | 47% | 102% | 74.3% |
| CC(=O)O[C@H]1CC[C@@]2(C)[C@@H](CC[C@@H]3[C@@H]2CC(=O)[C@@]2(C)[C@H]3C[C@@H](C3CCCC3=O)[C@@H]2C(C)=O)C1 (some centres undefined) | 106% | 95.6% | 97.4% | 94.2% | 102% | 93.1% | 108% | 91.6% | 113% | 111% | 116% | 84.4% | 88.3% | 106% | 107% | 114% | 97.1% | 92.9% | 86.1% |
